Hit rate of the full screen: of about 340,000 compounds, about 2,100 (0.62%) were called active.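 The calls were made as follows: active = first-screen hits whose inhibition reached a set limit at any dose in the follow-up dose series; inconclusive = inhibition above the set first-screen limit but never retested; inactive = the rest.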 These entries were drawn from the full list. Potency and affinity values are given separately.

In the experiment the target is Rac GTPase-activating protein 1 (Homo sapiens) (UniProt Q9H0H5). Description: blockers of MgcRacGAP-driven Rac1 GTP hydrolysis – biochemical, ADP Hunter fluorescence, primary and confirmatory, confirmation (AID 624330).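 Also: fluorescence reports GDP produced by GAP-driven GTP hydrolysis.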 The following applies: MgcRacGAP-stimulated Rac1 GTP hydrolysis, at 30 µM, hits give high values, GST-tagged Rac1 F28L mutant substrate.
Sequence of Rac GTPase-activating protein 1 (Homo sapiens) (Q9H0H5 whole entry, looked up): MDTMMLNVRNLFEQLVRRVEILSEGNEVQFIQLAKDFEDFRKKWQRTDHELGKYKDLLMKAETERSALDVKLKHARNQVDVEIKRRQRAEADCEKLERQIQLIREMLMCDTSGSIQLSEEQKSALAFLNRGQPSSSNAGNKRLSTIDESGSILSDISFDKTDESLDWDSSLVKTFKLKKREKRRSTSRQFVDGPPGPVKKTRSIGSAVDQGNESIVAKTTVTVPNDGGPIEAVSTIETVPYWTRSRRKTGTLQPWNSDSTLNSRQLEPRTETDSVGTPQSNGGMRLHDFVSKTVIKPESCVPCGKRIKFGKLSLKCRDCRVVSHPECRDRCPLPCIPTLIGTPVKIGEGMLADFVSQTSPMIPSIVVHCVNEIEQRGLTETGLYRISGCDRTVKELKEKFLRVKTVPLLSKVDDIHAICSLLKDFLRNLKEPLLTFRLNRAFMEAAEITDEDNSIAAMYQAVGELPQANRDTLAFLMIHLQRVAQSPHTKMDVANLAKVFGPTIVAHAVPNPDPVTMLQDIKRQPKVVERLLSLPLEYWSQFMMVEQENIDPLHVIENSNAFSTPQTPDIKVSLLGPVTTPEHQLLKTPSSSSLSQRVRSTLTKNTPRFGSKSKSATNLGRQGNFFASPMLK
Turning to `Cc1noc(C)c1NC(=O)Nc1cccc2c1O[C@@H](CN(C)Cc1ccc3c(c1)OCO3)[C@@H](C)CN([C@H](C)CO)C2=O`, the inhibition was 4.09% (inactive).
The value for `CCN1CCCC1CNC(=O)c1ccc(Sc2ccccc2Cl)c([N+](=O)[O-])c1` (centres undefined) was 4.96% (inactive); that for `Cc1cc(=O)oc2c(CN3CCCC3)c(O)ccc12` was 6.69% (inactive); that for `Cc1cc(=O)oc2c(CN3CCCCC3)c(O)ccc12` was 2.34% (inactive).
Next, `Cc1ccc2c(CN3CCOCC3)cc(=O)oc2c1C`: 3.73% (inactive); `Cc1c(O)ccc2c(CN3CCOCC3)cc(=O)oc12`: 17.9% (inactive); `CC1CCN(CC(O)COc2cccc(F)c2)CC1` (centres undefined): 2.16% (inactive).
With `NC(=O)c1ccc(NC(=O)CN2CCN(C(=O)c3ccco3)CC2)cc1`, the inhibition is 13.6% (inactive).
Next, `CSc1cccc(CN2CCCC(CNC(=O)c3ccco3)C2)c1` (centres undefined): 8.31% (inactive); `Cc1c(NC(=O)Nc2ccc(Cl)c(Cl)c2)sc(=S)n1C`: -8.84% (inactive).
The value for `N#C/C(=C\c1cccc(O)c1)C(=O)N1CCCCC1` was 11.3% (inactive); that for `N#C/C(=C/c1cc(Cl)c(O)c(Cl)c1)C(=O)N1CCCCC1` was 10.9% (inactive); that for `O=C(O)c1ccc(/C=C2\CCCc3c2nc2ccccc2c3C(=O)O)cc1` was 3.69% (inactive).
Next, `O=C(O)c1c2c(nc3ccccc13)/C(=C/c1ccc(OC(F)F)cc1)CCC2`: 9.02% (inactive); `CN(C)C(=O)CCc1ccc2c3c([nH]c2c1)[C@]1(C)[C@@H](C(=O)N2CCOCC2)C[C@H](CC(=O)NCc2cccc(C(F)(F)F)c2)C(=O)N1CC3`: -2.92% (inactive).
Take `C/C(=N/NC(=O)c1cccc(Br)c1)C1CC2CCC1C2` (centres undefined): the inhibition is -6.86% (inactive).
Next, `Cc1ccc(/C=C(/C#N)c2nc(CCN3C(=O)c4ccccc4C3=O)cs2)cc1`: 9.96% (inactive).
Take `CC(C(=O)NC(=O)NC1CCCCC1)N1CCN(c2ccccn2)CC1` (centres undefined): the inhibition is 4.4% (inactive).
The value for `COc1ccc(N2CCN(C(C)C(=O)N3CCc4ccccc43)CC2)cc1` (centres undefined) was 19.8% (inactive); that for `CC(C(=O)NC(=O)NC1CCCCC1)N1CCN(C(c2ccccc2)c2ccccc2)CC1` (centres undefined) was 4.85% (inactive).
Take `CCN1CCN(C(C(=O)NC2CCCCC2)c2ccc(Cl)cc2)CC1` (centres undefined): the inhibition is 2.93% (inactive).
The value for `CN1CCC(NC(=O)NC2CCCCC2)CC1` was 4.99% (inactive).
In the case of `COc1ccc(N2CCN(C(C)C(=O)N3CC(C)OC(C)C3)CC2)cc1` (centres undefined), the inhibition is 26.9% (inactive).
Regarding `CN1CCN(C(=O)NC2CCCCC2)CC1`, the inhibition was 13% (inactive).
Next, `CC(C(=O)NC1CCCC1)N1CCN(Cc2ccccc2)CC1` (centres undefined): 9.35% (inactive).
Next, `C=CCN1C(=O)CS/C1=N\S(=O)(=O)c1ccc(Cl)cc1`: -1.54% (inactive); `CCOC(=O)c1c(C)n(C)c2ccc(OC)c([N+](=O)[O-])c12`: 8.57% (inactive).
For `CCCOc1c(Br)cc(C(=O)NCC)cc1OC`, the inhibition was 13% (inactive).
Turning to `CSCCC(NS(=O)(=O)c1ccc2c(c1)oc(=O)n2C)C(=O)NCc1ccc(C)cc1` (centres undefined), the inhibition was 9.41% (inactive).
The value for `CCCNC(=O)c1ccc(OC)cc1OC` was -1.98% (inactive); that for `Cc1cccc(N=C2CCCC2C(=O)Nc2cccc(C)c2C)c1C` (centres undefined) was 5.77% (inactive); that for `NC(=O)c1ccsc1NC(=O)COC(=O)c1cc(Cl)ccc1O` was 0.77% (inactive).
The value for `CC(=O)NC(C(=O)c1ccccc1)N1CCCCC1` (centres undefined) was 13.8% (inactive); that for `Cc1ccc(/C=C2/NC(=O)[C@H](C)NC2=O)cc1` was 6.59% (inactive); that for `CCN1C(=NCCOC)N[C@@H](CCc2ccccc2)[C@H](C(=O)OC)[C@H]1C` was 12.5% (inactive).
On to `C=C(C)CSc1nc2sc3c(c2c(=O)n1-c1ccccc1)CCN(C)C3`, for which the inhibition is 11.6% (inactive).
The value for `COc1cccc(N2CCN(C(=O)NC3CCCCC3)CC2)c1` was 2.77% (inactive); that for `O=C(NC1CCCCC1)N1CCN(c2ccc(Cl)cc2)CC1` was 6.94% (inactive).
Next, `O=C(c1ccccc1Cc1ccccc1)N1CCN(S(=O)(=O)c2ccccc2Br)CC1`: 3.3% (inactive); `COc1ccc(S(=O)(=O)N2CCN(C(=O)CCSc3ccccc3)CC2)cc1`: 7.76% (inactive); `O=C(CNC(=O)c1ccccc1Br)N/N=C/c1ccco1`: 5.21% (inactive).
In the case of `O=C(c1ccc(S(=O)(=O)NCC2CCCO2)cc1)N1CCN(c2ccccc2F)CC1` (centres undefined), the inhibition was 5.89% (inactive).
As for `COc1ccc(S(=O)(=O)Cc2ccc(C(=O)N3CCN(c4ccc(Cl)cc4)CC3)o2)cc1`, the inhibition is 4.84% (inactive).
The value for `COc1ccc(N2CCN(C(=O)c3ccc(CS(=O)Cc4ccc(Cl)cc4)o3)CC2)cc1` (centres undefined) was 14% (inactive); that for `C=CCN(Cc1ccc(Cl)s1)C(=O)c1cc(S(=O)(=O)N2CCOCC2)ccc1F` was 1.3% (inactive); that for `COc1ccc(NC(=O)/C(=C\c2cc(OC)c(OC)cc2[N+](=O)[O-])NC(=O)c2ccccc2)cc1` was 9.89% (inactive).
The value for `COc1cc(/C=C(/NC(=O)c2ccccc2)C(=O)Nc2ccccc2)c([N+](=O)[O-])cc1OC` was 4.35% (inactive).
Regarding `C=CCn1c(COc2ccccc2)nnc1SCC(=O)N/N=C/c1ccc(C)cc1`, the inhibition was 1.44% (inactive).
Take `C=CCn1c(CNc2ccc(C)cc2)nnc1SCC(=O)N/N=C/c1ccc(O)cc1`: the inhibition is 30.4% (inactive).
Next, `C=CCn1c(CNc2ccccc2)nnc1SCC(=O)N/N=C/c1ccccc1O`: 3.95% (inactive); `C=CCn1c(COc2ccccc2)nnc1SCC(=O)N/N=C/c1cc(Cl)ccc1O`: 11% (inactive).
For `COc1c(N)c2c(c([N+](=O)[O-])c1OC)C(=O)OC2`, the inhibition was -0.66% (inactive).
The value for `C/C(=N\OCC(=O)Nn1c(=O)[nH]c2ccccc2c1=O)c1ccccc1` was 10.5% (inactive); that for `Cc1cc(C)nc(NN=C(c2ccccc2)c2ccccc2)n1` was 7.14% (inactive).
Next, `CC1=C(C(=O)Nc2ccccc2C(=O)NCCCOC(C)C)SCCO1`: -0.28% (inactive); `O=C(Nc1ccc(Br)cc1)c1cccc(N2C(=O)C3C4C=CC(C4)C3C2=O)c1` (centres undefined): 7.3% (inactive); `O=C(Nc1ccccc1)c1cccc(N2C(=O)C3C4C=CC(C4)C3C2=O)c1` (centres undefined): 8.69% (inactive).
The value for `CN1CCOCCOCCN(C)C1=O` was 8.52% (inactive); that for `O=C(Cc1cccc2ccccc12)NC(=S)Nc1cccc(C(=O)O)c1` was 5.5% (inactive); that for `COc1cc(/C=N/NC(=O)NC23CC4CC(CC(C4)C2)C3)ccc1OCC(N)=O` was 7.72% (inactive).
Consider `COc1ccc(/C=C2/S/C(=N/N=C3\CC4CCC3(C)C4(C)C)NC2=O)cc1` (centres undefined), for which the inhibition is 7.33% (inactive).
Take `COc1ccc(C=NNC(=O)NN=Cc2ccc(OC)c(OC)c2)cc1OC`: the inhibition is 3.42% (inactive).
Turning to `O=C(N/N=C/c1ccncc1)NC12CC3CC(CC(C3)C1)C2`, the inhibition is 10.9% (inactive).
In the case of `COc1ccc(C=NNC(=S)NC23CC4CC(CC(C4)C2)C3)cc1OC`, the inhibition was 7.09% (inactive).
The value for `COc1ccc(/C=N/N=C2\CC3CCC2(C)C3(C)C)cc1O` (centres undefined) was 5.9% (inactive); that for `O=C(N/N=C/c1ccc(O)cc1O)NC12CC3CC(CC(C3)C1)C2` was 15% (inactive); that for `COc1ccc(/C=N/NC(=O)C2C3CCCCC32)cc1OC` (centres undefined) was 10.4% (inactive).
Consider `COc1ccc(C(=O)NCC(=O)N/N=C(\C)c2ccco2)cc1OC`, for which the inhibition was -0.25% (inactive).
In the case of `CCOC(=O)CNc1nc(Cl)nc(Nc2ccc(Cl)cc2)n1`, the inhibition is -8.39% (inactive).
Regarding `CCCCn1nnc(N(C(=O)c2cccs2)C(=O)c2cccs2)n1`, the inhibition was -4.48% (inactive).
Take `CC(C)CC(=O)NC(=S)Nc1ccc(N2CCOCC2)c(Cl)c1`: the inhibition was 2.66% (inactive).
Next, `S=C(c1ccc(-c2ccc(Cl)cc2Cl)o1)N1CCCCC1`: 10.8% (inactive); `O=C(COc1ccc(Cl)cc1)NNC(=O)c1ccncc1`: 8.55% (inactive); `Cc1ccc(NC(=O)c2sccc2C)cc1S(=O)(=O)N(C)C`: 11.1% (inactive).
For the molecule `COc1ccc2c(c1)C1NC(=S)N[C@@](C)(O2)C1C(=O)Nc1ccccc1` (some centres undefined), the inhibition is 9.66% (inactive).
The value for `COc1nn(CC(=O)N2N=C(C(F)F)CC2(O)C(F)F)cc1[N+](=O)[O-]` (centres undefined) was 5.35% (inactive).
The value for `CC(C)CN1CCC(=O)N([C@H](CN=[N+]=[N-])Cc2ccccc2)CC1` was 7.37% (inactive).
The value for `O=C(NN=Cc1cc([N+](=O)[O-])ccc1O)c1cccc2ccccc12` was 4.07% (inactive); that for `COc1ccc(/C=N/NC(=O)NC23CC4CC(CC(C4)C2)C3)c(OC)c1` was 0.89% (inactive); that for `O=C(N/N=C/c1ccccc1O)NC12CC3CC(CC(C3)C1)C2` was 7.17% (inactive).
Turning to `COc1ccccc1N1CCN(C2CCCN(C(=O)c3ccsc3)C2)CC1` (centres undefined), the inhibition was 9.49% (inactive).
The value for `Cc1nnc(SCC(=O)NNC(=O)COc2ccc(Cl)cc2)s1` was 3.46% (inactive).
Regarding `CCN(CC)c1ccc(C(=O)NNC(=O)CCNC(=O)c2ccccc2)cc1`, the inhibition was 7.48% (inactive).
As for `CCN(CC)c1ccc(C(=C2C=CC(=[N+](CC)CC)C=C2)c2ccc(S(=O)(=O)O)cc2S(=O)(=O)[O-])cc1`, the inhibition was 25.4% (inactive).
As to `CCN(CC)c1ccc(C(=S)NCc2ccccc2)cc1`, the inhibition was 9.69% (inactive).
With `CCN(CC)c1ccc(C(=O)NN)cc1`, the inhibition was 10% (inactive).
Next, `CC(C)(/C=N/NC(=O)CSCc1ccccc1Cl)CCC#N`: 4.57% (inactive); `Cc1nc(NC(=O)C2CC2)sc1C(=O)Nc1ccccc1`: 12.6% (inactive); `CCc1ccc(NS(=O)(=O)c2ccc3[nH]c(=O)[nH]c3c2)cc1`: -4.35% (inactive).
Take `Cn1c(SCC(=O)NC2CCS(=O)(=O)C2)nnc1-c1ccco1` (centres undefined): the inhibition is -3.56% (inactive).
In the case of `O=C(CCNC(=O)c1ccccc1)NC1CCCc2ccccc21` (centres undefined), the inhibition is 6.57% (inactive).
Turning to `Cc1ccc(S(=O)(=O)NCCc2ccncc2)cc1[N+](=O)[O-]`, the inhibition was 2.26% (inactive).
For `CCN(CC)S(=O)(=O)c1cccc(-c2n[nH]c(=S)n2/N=C/c2ccc(Br)cc2)c1`, the inhibition is 12.8% (inactive).
Next, `CCN(CC)S(=O)(=O)c1cccc(-c2n[nH]c(=S)n2/N=C/c2ccc(OC)cc2)c1`: 8.14% (inactive).

(Values after PubChem BioAssay AID624330 (Southern Research Specialized Biocontainment Screening …, 2012).)
